TROY signal inh: TROY signaling inhibition | Q293 LMP1-TROYcd NF-kB luciferase reporter, 4 h | inhibition, % at 10 µM | 360,000 compounds, 0.98% hits | AID 1347056;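 active means compounds whose plate-normalised and pattern-corrected inhibition of the luciferase reporter signal at the single screening dose is 50% or more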
KKLEB cytotox: reduces viability of KKLEB cystic fibrosis airway cells | activity change (cytotoxicity), % at 5 µM | AID 602141 | KKLEB CF airway cells viability, ATPlite luminescence, overnight; active compounds read low; cells stimulated with P. aeruginosa culture filtrate | 360,000 compounds, 0.36% hits;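 active means corrected activity change at or below -50% at 5 µM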
HIF-2a inh: blocks HIF-2a reporter activity; 360,000 compounds, 0.72% hits; inhibition, % at 18.8 µM; AID 624352; 786-0 RCC cells HIF-2a reporter, luciferase luminescence, overnight;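 active means inhibition of the luminescence signal of 40% or more relative to plate controls, in a single-dose primary screen at 18.75 µM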
TWEAK Fn14 block: TWEAK-Fn14 signaling inhibition; TWEAK-stimulated Fn14 reporter cells, luciferase luminescence, 8 h; inhibition, % at 10 µM; AID 1159606; 360,000 compounds, 2% hits; in the data active means inhibition above about 50%
CF NFkB inh: cystic fibrosis NF-kB activation inhibition; KKLEB NF-kB-GFP reporter, PAF-induced, GFP fluorescence overnight; inhibition, % at 5 µM; 360,000 compounds, 0.86% hits;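 active means at least 50% inhibition at 5 µM, scaled per plate between neutral and stimulator controls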;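 further: PAF is a Pseudomonas aeruginosa culture filtrate used as stimulus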
Peg3 prom inh: Peg3 promoter activity inhibition | AID 588405 | inhibition, % at 20 µM | 360,000 compounds, 1.7% hits | HeLa PEG-Prom luciferase reporter, luminescence, overnight;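 active means inhibition of at least 50% at 20 µM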
Of the large screens only hits and unclear results are named; the others gave an inactive call. This is a sample that favours compounds with a hit; in the whole collection about 4% have one here.

CCCOC(=O)C1=C(C)NC(=O)NC1c1cccc2ccccc12 (configuration not stated)	none
CCC(C)Nc1nc(N)c([N+](=O)[O-])c(Nc2cc(OC)ccc2OC)n1 (configuration not stated)	none
CCOc1ccc(C(O)(CCC(C)C)C(CN2CCOCC2)c2ccccc2)cc1 (configuration not stated)	none
Nc1ncc2[nH]c(N)nc2n1	none
CCC(C)(C)C1CCc2[nH]nc(C(=O)N/N=C(\C)c3ccco3)c2C1 (configuration not stated)	TROY signal inh 68
COc1cccc(NC(=O)c2cc3ccccc3o/c2=N\O)c1	TWEAK Fn14 block 77.7
Cc1nc2ccccc2c2oc(C(=O)N3CC(C)CC(C)C3)cc12 (configuration not stated)	none
Nc1cc(=O)[nH]c(SCC(=O)N2N=C(c3ccc(Cl)cc3)CC2c2ccco2)n1 (configuration not stated)	none
CCCCN(C(=O)CC1CCCC1)c1c(N)n(CCC)c(=O)[nH]c1=O	none
COc1ccccc1N1CCN(C(=O)c2oc3ccccc3c2C)CC1	none
Cn1c(NCCN2CCOCC2)nc2c1c(=O)n(Cc1cccc(Cl)c1)c(=O)n2C	TWEAK Fn14 block 80 (no result: TROY signal inh)
CC(C)C[C@H]1CN=C(Nc2ccccc2)N1CCCC1CCCCC1	none
Cn1cnc([N+](=O)[O-])c1S(=O)(=O)c1cccc(Cl)c1	TROY signal inh 63.9, KKLEB cytotox -54.2, Peg3 prom inh 111.5
Cc1cc(C)c(CN2CCN(C(=O)Cn3cnc(C(=O)Nc4ccc(C)c(C)c4)n3)CC2)c(C)c1	KKLEB cytotox -69.4, Peg3 prom inh 86.3
CC1=NC(=O)C(N=Nc2cccc(C(=O)O)c2)N1c1ccccc1 (configuration not stated)	HIF-2a inh 54
Cc1ccc(NS(=O)(=O)c2cc(-c3n[nH]c(=O)c4ccccc34)ccc2C)cc1	Peg3 prom inh 61.9
Cc1[nH]c(C)c(C(=O)/C=C/c2ccc([N+](=O)[O-])cc2)c1C	TWEAK Fn14 block 60
CN1CCN(C2Cc3ccc(F)cc3Sc3cc(F)c(Cl)cc32)CC1 (configuration not stated)	Peg3 prom inh 107
CN(C(=O)c1ccco1)c1ccccc1C(=O)O	none
NC(CCc1ccccc1)c1csc(NC(=O)NCCc2ccccc2)n1 (configuration not stated)	Peg3 prom inh 92.6
COCCN1Cc2cccc(C(=O)Nc3ccc(C)cc3)c2C1=O	none
Cc1cc(/C(N)=N/OC(=O)c2ccccc2Cl)no1	TWEAK Fn14 block 53.7
COc1cc(NC(=O)C2CCN(S(=O)(=O)c3cccc4nonc34)CC2)cc(OC)c1	none
O=S1(=O)CCO[C@H]2Cc3ccccc3[C@H]2N1Cc1ccccc1Br	none
COc1ccc2c(=O)c(-c3nc(C)cs3)coc2c1	TWEAK Fn14 block 79.3
O=C(C1CCCCC1)N1CCN=C1SCc1cccnc1	none
CCCc1ccc(-c2ccc(F)c(N)c2)nc1	TROY signal inh 63, TWEAK Fn14 block 89
CC1=NNC(=O)C1CC(=O)N/N=C/c1cccs1 (configuration not stated)	TROY signal inh 54
CC[N+]1(C)CCC(O)(c2ccc(OC)cc2)C(C(=O)c2ccc(OC)cc2)C1 (configuration not stated)	CF NFkB inh 50.3, Peg3 prom inh 103.2
COc1ccc(-c2ccc(CN3C(C(C)C)C(=O)N(Cc4cn(CCC5OCCCO5)nn4)CCS3(=O)=O)cc2)cn1 (configuration not stated)	none
O=C(CSc1nc2ccccc2s1)Nc1ccc(N2CCOCC2)c(Cl)c1	none
Cc1cc(N/N=C/c2ccc(O)cc2)c2cccc(C)c2n1	Peg3 prom inh 110
O=C(NCc1cccnc1)/C(=C/c1ccc(-c2cccc(C(F)(F)F)c2)o1)NC(=O)c1ccccc1	none
Oc1ccc(-c2nc3ccccc3s2)c(O)c1	none
COc1ccc(/C=N/Nc2ccc(C(=O)O)cc2)cc1Br	TROY signal inh 66, TWEAK Fn14 block 93
CCCCCCCOC(=O)C[N+](C)(C)CCOC1CC2CCC1(C)C2(C)C (configuration not stated)	TROY signal inh 63.1, Peg3 prom inh 99.2
COc1ccc(NC(=O)CSc2nc(C)c3c(c2C#N)CCCC3)cc1	none
O=C(O)CCc1ccc(-c2ccccc2)o1	none
O=C(Nc1ccccn1)C(=O)Nc1ccccn1	TWEAK Fn14 block 51

High-throughput results as filed in PubChem.
